Measurements taken from the supplement of paper PMC6555819.

test system: PPARg homodimer (NR concentration 180 nM); test: PBM binding z-score (relative to random genomic background probes); higher = stronger binding; sequences stand for … in GC…GCGATTGACAGCGTAGAATGAAGG
How it was run: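 Binding buffer was PBS pH 7.4 with 2% milk, 0.02% Triton X-100, 1 mM DTT, 0.2 mg/mL BSA and 0.4 mg/ml salmon testes DNA. In it, ligand-free nuclear receptor dimers were incubated 1 h on custom Agilent 4×180K protein-binding microarrays carrying double-stranded probes. Antibodies against each partner (one per run) detected binding, and z-scores were calculated against random background probes after regression normalization of scanned fluorescence.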

Point of comparison: CCAGACAGGTGTAAGGTAACTCAGTCTGGTACGC, PBM binding z-score 0.365. Against it:
- CCACGGAGGACAGAAGGTCAGAGCTGTCCGCTTT — higher, 0.926
- ATCTCGAGGTAAAGTTCAGTGAAAGATCGATAGA — higher, 1.21
- CGAACTAGGTCATCCAGGACAGTGTATACATTGA — higher, 1.54
- CGAACTAGGTCATCCAGGGCAGTGAATACATTGA — higher, 2.66
- GCTTTCGGGTCAAAGGTTATAGCATGAATAGAAT — higher, 1.81
- GCGACTGGGGTAAAGCAGGTTACCATAAGGTTGG — lower, -0.0118
- AGAATGAGGTTATGAAGATCAGGGAATTGCGGTC — higher, 0.625
- GGAACGAGGGAAAAGTTGATAGCATCTGTCGACG — lower, -0.562
- ATATGTAGGTTAGCTGGGTTCATTCAGACTAGGC — higher, 2.07
- AGAATGAGGTTATAAGTAGATCAGGGAAGAAAGT — higher, 1.83
- TCTAGCAGGCCAAAGGGTCACTCAAGAGGTACGG — higher, 2.19
- GCGACTGGGGCAAAGCAAGTTACCATAAGGTTGG — lower, 0.355
- GTACCAAGGTGAATAGGACGTTGATGAGTAGGCG — higher, 0.583
- TCAAGTAGGTTACCAATGGGGCATTCAGCTTTCT — higher, 0.999
- TCATATAGGTACTACAGGTGAAAGTCGGCATCTA — higher, 0.506
- TCATATAAGTAAACAGGTGAAAGTCCGTAAGTTA — higher, 1.13
- TCATGTAGGTAAATGCTAGGTGAAAGTCCGATCT — higher, 0.796
- CCTTACGGGTCACGAGGTTATAGGACGACGAGCG — higher, 1.95
- ATATCAAGGTGATCGTGAGGTCGTTGATACTAAC — lower, 0.347
- TAGCCTAGGTCATGCGGGCCACTATAGTGTCGGC — higher, 1.72
- GTACCAAGGTGAAGAGGTCGTTGATGAGTAGGCG — higher, 1.37
- CCTAGTTGGTCAAAGTCACACACGCTATAGGTAC — higher, 1.59
- TCTTGTAGATCAAGCACGTTAAGAAAGCCTGAGT — higher, 0.56
- TTACCAAGGTGAGAGGTCGTTGATGCACGCCTTG — higher, 1.63
- TCTTGTAGATCAAAGGCTAAGAAAGCCGAAGCCT — lower, -0.136
- TAGCCTAGGTCAGAACGGGCCAGTATACGCTATA — lower, 0.155
- ATCGAAAGGTCGAAGGCGAGTATACCCACCCGAA — higher, 1.03
- CCTAGCAAGCCAATCTGGGTCACTCAAGGCTTGA — higher, 0.973
- CCGAGTTGGTCAGGAGGTCACACACCGGATATGA — higher, 3.62
- AGAGACAGGTGAGTGAAGGTAACTCAGCTGGACG — lower, 0.101
- GCTCGGCGGACAAGGTCAGAGCTTTGTCCGTAGA — lower, -0.129
- ACTAGCAGGCCAAGTTTGGGCCACTCAAACAAAG — lower, -1.66
- ACTAGCAGGCCAAGTTTGGGTCACTCAGACAAAG — higher, 0.405
- CCTTACGGGTCACTCCAGGGTATAGCATCGGAGT — higher, 2.12
- GGAACGAGGGCAATTTGATAGCAGAGTTTGATGG — lower, 0.234
- CGTCCAAGGTCATAGGAGGTCAGTTAAGACAGAT — higher, 3.95
- CGTCCAAGGTGAGCAGGTCAGTGAAAGCGACGTG — higher, 0.43
- GCTAGTTGGTCAGTAAAAGGTCACACATCGGTCG — higher, 4.49
